Where “and” joins values, the source holds several entries; their conditions need not be identical. Equal values may be shown once. Records with an inconclusive call do not appear. Calls of active or inactive are those of the source. Unless noted, calls come from the whole dose curve; as a rule, active = well fitted curve in the direction sought with a large enough effect in the repeat runs; inconclusive = weak or mixed curves; inactive = no such curve, though single readings can be large; an effect the other way counts as inactive or inconclusive.
Tests used:
[1] = qHTS assay to identify small molecule agonists of the NFkB signaling pathway - cell viability counter screen (AID 1159515; calls by dose curve; note: nearly all actives have a fitted effect of over 55% in size; note: potency is the fitted concentration of half-maximal effect)
Summary of the method: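 Parallel cytotoxicity counter screen in ME-180 cells carrying an NFkB-response-element beta-lactamase reporter, 2,000 cells/well. Compound exposure lasted 5 hr at 37 C, 5% CO2. Cell viability was quantified by CellTiter-Glo luminescence.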

[2] = qHTS assay to identify small molecule agonists of the endoplasmic reticulum stress response signaling pathway - cell viability counter screen (AID 1159517; calls by dose curve; note: nearly all actives have a fitted effect of over 50% in size; note: potency is the fitted concentration of half-maximal effect)
Summary of the method: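 Cpd-treated ESRE-bla HeLa (5 hr, 37 C) → LiveBLAzer 2 hr RT → CellTiter-Glo 30 min RT → luminescence.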

[3] = qHTS assay to identify small molecule antagonists of the retinoid-related orphan receptor gamma (ROR-gamma) signaling pathway - cell viability counter screen (AID 1159520); note: nearly all actives have a fitted effect of over 50% in size; note: potency is the fitted concentration of half-maximal effect
Summary of the method: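 Tet-on ROR gamma CHO cells (1,000/well) were plated 4 hr, given compounds in DMSO for 2 hr at 37 C, then induced with 1 uM final doxycycline for 16 hr. Viability was read as ATP by CellTiter-Glo luminescence after 30 min.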

[4] = qHTS assay to identify small molecule agonists of the AP-1 signaling pathway - cell viability counter screen (AID 1159525; calls by dose curve; note: nearly all actives have a fitted effect of over 55% in size; note: potency is the fitted concentration of half-maximal effect)
Summary of the method: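 Each titration point was normalised to DMSO and tetra n-octyl ammonium bromide controls. The read was Cell Titer Glo luminescence after 30 min at RT, following 5 h compound exposure of ME-180 AP-1-bla cells at 37 °C.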

[5] = qHTS assay to identify small molecule agonists of the AP-1 signaling pathway (AID 1159526; calls by dose curve)
[6] = target: Retinoic acid receptor RXR-alpha (Homo sapiens) (UniProt P19793); assay: qHTS assay to identify small molecule agonists of the RXR signaling pathway (AID 1159527; calls by dose curve; note: nearly all actives have a fitted effect of over 35% in size)
Sequence of Retinoic acid receptor RXR-alpha (Homo sapiens) (P19793 whole entry, looked up): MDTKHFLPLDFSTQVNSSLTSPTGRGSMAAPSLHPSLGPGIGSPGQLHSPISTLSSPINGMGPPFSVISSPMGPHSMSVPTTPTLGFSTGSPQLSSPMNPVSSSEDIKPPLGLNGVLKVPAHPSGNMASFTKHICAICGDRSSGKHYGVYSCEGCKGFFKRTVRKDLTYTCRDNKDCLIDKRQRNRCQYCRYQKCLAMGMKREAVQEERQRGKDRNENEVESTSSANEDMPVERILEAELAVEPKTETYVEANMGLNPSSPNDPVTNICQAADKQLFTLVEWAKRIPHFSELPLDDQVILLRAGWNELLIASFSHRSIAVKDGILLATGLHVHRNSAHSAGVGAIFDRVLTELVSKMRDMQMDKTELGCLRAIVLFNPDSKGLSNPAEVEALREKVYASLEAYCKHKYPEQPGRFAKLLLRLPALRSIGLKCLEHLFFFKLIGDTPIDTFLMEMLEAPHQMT
Summary of the method: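 qHTS of the Tox21 10K library in GeneBLAzer RXR-alpha HEK 293T cells carrying a beta-lactamase reporter […]; 16 hr treatment, 9-cis retinoic acid as agonist control, FRET read-out.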

[7] = qHTS assay to identify small molecule antagonists of the retinoic acid receptor (RAR) signaling pathway (AID 1159552; note: nearly all actives have a fitted effect of over 50% in size; note: potency is the fitted concentration of half-maximal effect)
Summary of the method: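 Quantitative HTS in C3RL4 RARE-luciferase reporter cells. Compounds were added with 1 uM (final) retinol; luminescence was read after 6 hr.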

[8] = qHTS assay to identify small molecule agonists of the retinoic acid receptor (RAR) signaling pathway (AID 1159553); note: potency is the fitted concentration of half-maximal effect
Summary of the method: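 Quantitative high-throughput format: the Tox21 10K library was tested on C3RL4 RARE-luciferase cells for 6 hr at 37 C and 5% CO2, with luminescence measured after a 30 min room-temperature reagent step.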

[9] = qHTS assay to identify small molecule antagonists of the estrogen related receptor (ERR) signaling pathway from Tox21 library - cell viability counter screen (AID 1224834); note: nearly all actives have a fitted effect of over 30% in size; note: potency is the fitted concentration of half-maximal effect
Summary of the method: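 Compounds in DMSO were pinned onto ERR cells that had been incubated for 6 h, and the plates were held at 37 C for 17.5 h. CellTiter-Fluor reagent was then added and fluorescence was measured after 30 min.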

[10] = qHTS assay to identify small molecule antagonists of the vitamin D receptor (VDR) signaling pathway - cell viability counter screen (AID 743225); note: nearly all actives have a fitted effect of over 50% in size; note: potency is the fitted concentration of half-maximal effect
Summary of the method: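 Cells (VDR-UAS-bla HEK 293T) are plated, rested 4 h at 37C, dosed with compound and 3 nM final 1-alpha,25-dihydroxy vitamin D3, and incubated 16 h. Viability is taken from CellTiter-Glo luminescence in the reporter wells.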

[11] = target: Nuclear receptor ROR-gamma (Homo sapiens) (UniProt P51449); assay: qHTS assay to identify small molecule antagonists of the retinoid-related orphan receptor gamma (ROR-gamma) signaling pathway (AID 1159521; note: nearly all actives have a fitted effect of over 50% in size; note: potency is the fitted concentration of half-maximal effect)
Summary of the method: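 RORγ antagonism is scored from reduced reporter luminescence in Tet-on CHO cells. Induction used 1 uM final doxycycline hyclate for 16 h at 37 C, following a 2 h compound exposure.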

[12] = qHTS assay to identify small molecule antagonists of the retinoid acid receptor (RAR) signaling pathway - cell viability counter screen (AID 1159551); note: nearly all actives have a fitted effect of over 35% in size; note: potency is the fitted concentration of half-maximal effect
Summary of the method: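 ATP-based viability, C3RL4 cells, 6 h at 37 C with 1 uM final retinol co-added after compound; luminescence read 30 min post CellTiter-Glo, RT.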

[13] = qHTS assay to identify small molecule agonists of the RXR signaling pathway - cell viability counter screen (AID 1159529); note: nearly all actives have a fitted effect of over 50% in size; note: potency is the fitted concentration of half-maximal effect
Summary of the method: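 Cell viability is measured by CellTiter-Glo luminescence, 30 min at room temperature, in wells already read for beta-lactamase. Engineered HEK 293T cells (RXR-alpha-UAS-bla) are dosed 16 hr at 37 C. Tetraoctyl ammonium bromide serves as positive control.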

[14] = qHTS assay to identify small molecule antagonists of the estrogen related receptor (ERR) signaling pathway - cell viability counter screen (AID 1224818);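 note: series mostly up to about 46 µM; viability measured after 17.5 h of compound exposure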
Summary of the method: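 Quantitative high-throughput viability counter screen in ERR cells. Compounds (DMSO) incubated 17.5 h at 37 C; read-out was CellTiter-Fluor fluorescence.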

[15] = qHTS assay to identify small molecule agonists of the estrogen related receptor (ERR) signaling pathway (AID 1224820)
Summary of the method: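 An ERR cell line provided by NTP was seeded at 2,000 cells per well and allowed to settle for 6 h before compounds in DMSO were added. After 18 h at 37 C, luciferase activity was measured by One-Glo luminescence.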

[16] = qHTS assay to identify small molecule antagonists of the estrogen related receptor signaling pathway with the pleiotropic PPARgamma coactivator (PGC) cell viability counter screen (AID 1224822; note: potency is the fitted concentration of half-maximal effect)
Summary of the method: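 Cytotoxicity in the PGC/ERR cell line is assessed with CellTiter-Fluor, read as fluorescence intensity 30 min after reagent addition, following 17.5 h compound treatment at 37 C.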

[17] = qHTS assay to identify small molecule agonists of the estrogen related receptor signaling pathway with the pleiotropic PPARgamma coactivator (PGC) (AID 1224823)
Summary of the method: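 Compounds dissolved in DMSO are added by pin tool to PGC/ERR cells that have settled for 6 h, and incubation continues 18 h at 37 C. Reporter output is measured as One-Glo luminescence.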

Measured: Potency

CCCCCCCCCCCCCCC(Br)C(=O)O (stereo not given)
active: [1] 54.9 µM | [2] 38.9 µM
inactive: [3] | [4] | [5] | [6] | [7] | [8] | [9]

Nc1ccccc1C(=O)OC/C=C/c1ccccc1
inactive: [1] | [2] | [3] | [11] | [12] | [7]
active: [10] 49.1 µM | [8] 1.22 µM

CCOC(=O)CC(=O)CCl
active: [11] 48.6 µM
inactive: [10] | [1] | [2] | [4] | [5] | [12] | [8] | [9]

CC(C)[C@H](C(=O)OC(C#N)c1cccc(Oc2ccccc2)c1)c1ccc(OC(F)F)cc1 (stereo not given in full)
inactive: [10] | [1] | [2] | [3] | [4] | [6] | [13] | [12] | [7] | [8] | [9]

CC(=O)[O-].CC(=O)[O-].[Hg+2]
active: [10] 3.09 µM | [1] 0.871 µM | [2] 0.776 µM | [3] 1.22 µM | [4] 3.89 µM | [13] 2.75 µM | [12] 4.33 µM | [9] 3.86 µM

Cc1cc(N=Nc2ccccc2C)ccc1N
active: [8] 864 nM and 1.22 µM | [9] 27.3 µM
inactive: [10] | [1] | [2] | [11] | [7]

S=C=Nc1cccc2ccccc12
inactive: [10] | [3] | [7]
active: [1] 21.7 µM | [2] 19.3 µM | [4] 24.3 µM | [9] 67.9 µM

CCCCOCN(C(=O)CCl)c1c(CC)cccc1CC
inactive: [10] | [1] | [2] | [3] | [4] | [12]

CCCOCC(=Nc1ccc(Cl)cc1C(F)(F)F)n1ccnc1
active: [10] 12.3 µM | [1] 30.9 µM | [2] 34.6 µM | [3] 61.1 µM | [9] 54.4 µM
inactive: [6] | [8]

C[C@@H]1CC[C@@]2(OC1)O[C@H]1[C@@H](O)[C@H]3[C@@H]4CC[C@H]5C[C@@H](O[C@@H]6O[C@H](CO)[C@H](O[C@@H]7O[C@H](CO)[C@@H](O)[C@H](O[C@@H]8OC[C@@H](O)[C@H](O)[C@H]8O)[C@H]7O[C@@H]7O[C@H](CO)[C@@H](O)[C@H](O[C@@H]8O[C@H](CO)[C@@H](O)[C@H](O)[C@H]8O)[C@H]7O)[C@H](O)[C@H]6O)[C@H](O)C[C@]5(C)[C@H]4CC[C@]3(C)[C@H]1[C@@H]2C
active: [10] 5.2 µM | [1] 9.25 µM | [2] 7.34 µM | [3] 10.3 µM | [4] 11.6 µM | [13] 4.13 µM | [7] 20.5 µM | [9] 20.5 µM

O=S(=O)(c1ccc(Cl)cc1)c1ccc(Cl)cc1
inactive: [10] | [1] | [2] | [3] | [4] | [13] | [12] | [14] | [15] | [16] | [17]

[Hg+2].[I-].[I-]
active: [10] 5.49 µM | [1] 7.76 µM | [2] 49 µM | [3] 2.17 µM | [12] 10.9 µM | [9] 6.86 µM

CC1CCC(C(C)C)C(OC(=O)c2ccccc2N)C1 (stereo not given)
active: [10] 38.4 µM | [1] 34.2 µM | [2] 43 µM | [3] 53.7 µM | [4] 38.4 µM

Nc1ccc(Cc2ccc(N)c(Cl)c2)cc1Cl
inactive: [1] | [2] | [3]

CCCCCCCCc1ccc(O)cc1
inactive: [11] | [7]
active: [1] 49.3 µM | [2] 49.3 µM | [3] 61.5 µM | [4] 22 µM | [16] 52.4 µM | [9] 61.5 µM

C=CCC1=C(C)C(OC(=O)C2C(C=C(C)C)C2(C)C)CC1=O (stereo not given)
inactive: [8] | [14] | [15] | [16] | [17]
active: [1] 58.3 µM | [2] 36.8 µM | [3] 61.1 µM | [13] 58.3 µM | [7] 61.1 µM

CCOc1cc(C(C)(C)C)ccc1C1COC(c2c(F)cccc2F)=N1 (stereo not given)
active: [11] 33.1 µM | [13] 14.9 µM
inactive: [1] | [2] | [4] | [12] | [8] | [9]

COC12CC[C@@]3(C[C@@H]1C(C)(O)C(C)(C)C)[C@H]1Cc4ccc(O)c5c4[C@@]3(CCN1CC1CC1)[C@H]2O5 (stereo not given in full)
active: [1] 54.6 µM | [3] 60.7 µM | [11] 54.1 µM | [4] 54.6 µM | [13] 21.7 µM | [12] 60.7 µM | [7] 54.1 µM | [9] 27.1 µM
inactive: [10]

O=c1ssc(Cl)c1Cl
active: [1] 27.5 µM | [3] 15.4 µM | [11] 17.2 µM | [7] 61.1 µM

CC(C)(O)c1cnn2c(-c3ccc(F)c(-c4c(F)cccc4C#N)c3)cnc2n1
inactive: [1] | [2] | [4] | [8]

N#CC(Cl)Cl
inactive: [10] | [1] | [3] | [11] | [4] | [5] | [6] | [13] | [12] | [7] | [9]
active: [8] 47.3 µM

Source: PubChem BioAssay (Tox21)
